# Measurements from PubChem BioAssay (NCATS).
# Several values for one entry are separate records, joined by “and”; a condition that tells them apart may be missing. Equal entries are not always repeated. Records with an inconclusive call do not appear. Activity calls are given as the source filed them. Unless noted, calls come from the whole dose curve; as a rule, active = well fitted curve in either direction with a large enough effect (not every such curve was filed as active); inconclusive = small, poorly fitted or top-dose-only effect, or another doubt; inactive = flat fitted curve, though single readings scatter.
# Tests used:
# [1] = AP1 Signaling Pathway (AID 357); details: ME-180 AP-1-bla reporter, EGF-induced, beta-lactamase ratio, 5 h;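 note: ME-180 reporter cells stimulated with EGF at its EC50 level; % is set by controls: 0 for no effect and ±100 for the full control effect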
# Method in brief: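 Cells are seeded overnight, exposed to compound titrations and an EC50 level of EGF for 5 hours at 37 °C, then loaded with CCF4 dye for 2.5 hours. Beta-lactamase activity under the AP-1 element is read as a blue/green ratio.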
# [2] = target: Cytochrome P450 1A2 (Homo sapiens) (UniProt P05177); test: p450-cyp1a2 (AID 410; calls by dose curve;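 note: -100% = full effect of reference inhibitor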); details: recombinant CYP1A2, luciferin-ME demethylation, luminescence; series mostly up to 57 µM
# Sequence of Cytochrome P450 1A2 (Homo sapiens) (P05177 whole entry, looked up): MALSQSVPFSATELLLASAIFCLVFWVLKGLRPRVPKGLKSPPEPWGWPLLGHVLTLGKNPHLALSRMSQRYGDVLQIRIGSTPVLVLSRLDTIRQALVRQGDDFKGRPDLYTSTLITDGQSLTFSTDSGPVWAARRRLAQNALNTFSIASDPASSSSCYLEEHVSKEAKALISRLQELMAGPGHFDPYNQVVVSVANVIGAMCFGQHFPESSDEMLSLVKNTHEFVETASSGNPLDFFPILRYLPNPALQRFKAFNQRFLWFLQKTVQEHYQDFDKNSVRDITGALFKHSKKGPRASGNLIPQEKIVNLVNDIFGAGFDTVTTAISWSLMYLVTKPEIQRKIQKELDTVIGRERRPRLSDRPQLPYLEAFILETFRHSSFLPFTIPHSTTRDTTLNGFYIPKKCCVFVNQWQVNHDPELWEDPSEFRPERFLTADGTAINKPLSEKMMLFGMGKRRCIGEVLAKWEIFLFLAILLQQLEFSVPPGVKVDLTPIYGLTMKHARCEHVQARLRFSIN
# Method in brief: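 20nM CYP1A2 with 100uM Luciferin-ME (at Km) in 100mM KPO4; compound preincubated 10 min, NADPH regeneration added, 60 min at room temperature. Luciferin quantified by luminescence after detection reagent; normalized to 57 uM furafylline.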
# [3] = NFAT Signaling Pathway (AID 444); details: Jurkat NFAT-bla M1, carbachol, beta-lactamase ratio, 5 h;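 note: carbachol stimulus at about its EC50 of 1 µM final; % is set by controls: 0 for no effect and ±100 for the full control effect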
# Method in brief: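 Jurkat cells carrying an NFAT-driven β-lactamase reporter and co-transfected muscarinic M1 receptor were treated with compound plus carbachol (1 uM final, an EC50 level) for 5 h at 37 °C. CCF4 loading followed for 1 h at RT; 460/530 nm ratio gave %activity.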
# [4] = target: Glucocorticoid receptor (Homo sapiens) (UniProt P04150); test: GR-GFP Redistribution (AID 450;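 active = compounds whose dose series gives a full or clear partial fitted curve of increased nuclear translocation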; note: potency is the fitted concentration of half-maximal effect); details: U2OS GR-GFP nuclear translocation, laser cytometry, 2 h
# Sequence of Glucocorticoid receptor (Homo sapiens) (P04150 whole entry, looked up, the tested form may be a part): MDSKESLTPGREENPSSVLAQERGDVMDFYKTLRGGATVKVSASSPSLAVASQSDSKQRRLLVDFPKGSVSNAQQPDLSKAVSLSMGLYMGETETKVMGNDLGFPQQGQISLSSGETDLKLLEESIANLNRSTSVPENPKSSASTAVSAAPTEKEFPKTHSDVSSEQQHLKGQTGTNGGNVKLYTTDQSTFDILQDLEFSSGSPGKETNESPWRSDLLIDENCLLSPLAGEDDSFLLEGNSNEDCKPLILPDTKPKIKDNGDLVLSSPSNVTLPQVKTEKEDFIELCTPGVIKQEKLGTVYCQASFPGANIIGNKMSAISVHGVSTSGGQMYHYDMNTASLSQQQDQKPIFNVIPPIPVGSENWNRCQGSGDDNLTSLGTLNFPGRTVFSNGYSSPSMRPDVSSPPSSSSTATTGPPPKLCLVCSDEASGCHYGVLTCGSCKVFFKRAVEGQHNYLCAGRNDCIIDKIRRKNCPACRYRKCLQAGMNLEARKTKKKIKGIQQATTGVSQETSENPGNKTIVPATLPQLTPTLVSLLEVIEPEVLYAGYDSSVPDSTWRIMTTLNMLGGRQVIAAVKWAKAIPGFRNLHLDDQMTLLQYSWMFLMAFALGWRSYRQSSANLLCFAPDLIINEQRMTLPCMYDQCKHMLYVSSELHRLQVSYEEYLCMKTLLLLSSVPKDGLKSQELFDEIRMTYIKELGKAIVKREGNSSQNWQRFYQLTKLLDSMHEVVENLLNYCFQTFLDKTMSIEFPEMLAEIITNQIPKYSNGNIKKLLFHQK
# [5] = target: Glucocorticoid receptor (Homo sapiens) (UniProt P04150); test: GR-EFC Redistribution (AID 451; calls by dose curve; note: potency is the fitted concentration of half-maximal effect); details: CHO-K1 GR-EFC translocation, beta-gal luminescence, 2 h
# Method in brief: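 CHO-K1 cells stably expressing nuclear-localized β-gal enzyme acceptor and GR fused C-terminally to the enzyme donor fragment; ligand-driven nuclear translocation restores β-gal by complementation. Compounds titrated up to 46 uM final, 2 h at 37 °C; luminescence read.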
# [6] = target: Mitogen-activated protein kinase 10 (Mus musculus) (UniProt Q61831); test: JNK3 AlphaScreen Assay (AID 530); details: JNK3 lysate, c-Jun phosphorylation; series mostly up to 57.1 µM;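 note: kinase came from lysate of stimulated human HepG2 cells; signal reports phosphorylation of biotinylated GST-cJun 1-79 at Ser73 with 10 µM ATP; % is set by controls: 0 for no effect and ±100 for the full control effect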
# Method in brief: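 Inhibitors reduce antibody binding to phosphorylated biotin-cJun, lowering AlphaScreen luminescence. Lysates from HepG2 cells pre-activated by IL-1beta plus TNF-alpha supplied JNK3; compounds were titrated.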
# [7] = target: Guanine nucleotide-binding protein G(i) subunit alpha-1 (Homo sapiens) (UniProt P63096); test: qHTS Assay for Inhibitors of RGS12 GoLoco Motif Activity (Green Fluorophore) (AID 879; active = well fitted curve in the direction sought with a large enough effect; an effect the other way counts as inactive or inconclusive;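 note: 0% = labeled peptide with Gαi1 and full inhibition = labeled peptide alone without protein; negative values mean loss of peptide binding seen as reduced polarization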); details: Galphai1/FITC-RGS12 GoLoco peptide, fluorescence polarization; series mostly up to 57.1 µM
# Sequence of Guanine nucleotide-binding protein G(i) subunit alpha-1 (Homo sapiens) (P63096 whole entry, looked up): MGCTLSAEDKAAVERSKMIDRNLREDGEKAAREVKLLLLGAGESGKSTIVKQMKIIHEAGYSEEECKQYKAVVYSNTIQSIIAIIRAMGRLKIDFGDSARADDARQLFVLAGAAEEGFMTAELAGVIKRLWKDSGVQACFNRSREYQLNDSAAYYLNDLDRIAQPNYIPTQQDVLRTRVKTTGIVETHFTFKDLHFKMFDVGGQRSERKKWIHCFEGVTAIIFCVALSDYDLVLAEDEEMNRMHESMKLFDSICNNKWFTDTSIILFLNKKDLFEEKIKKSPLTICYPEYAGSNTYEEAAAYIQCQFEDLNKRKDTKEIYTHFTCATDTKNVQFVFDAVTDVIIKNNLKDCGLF
# Method in brief: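 Fluorescence polarization assay: 50 nM Gαi1 with 10 nM FITC-labeled RGS12 GoLoco peptide in 10 mM Tris pH 7.5, 150 mM NaCl, 0.1 mM GDP, 0.05% NP40, 10 min at room temperature with compound.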
# [8] = target: Cytochrome P450 3A4 (Homo sapiens) (UniProt P08684); test: qHTS Assay for Activators of Cytochrome P450 3A4 (AID 885; active = well fitted curve in the direction sought with a large enough effect; an effect the other way counts as inactive or inconclusive; note: nearly all actives have a fitted effect of over 65% in size); details: recombinant CYP3A4, Luciferin-PPXE luminescence, 60 min; series mostly up to 57.1 µM
# Method in brief: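 Human CYP3A4 (20 nM) with Luciferin-PPXE at 25 uM (its KM) in 200 mM KPO4; 10 min compound preincubation, then NADPH regeneration and 60 min reaction at RT. Luciferin read by luminescence; normalized to 57 uM ketoconazole full inhibition.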
# [9] = qHTS Assay for Identification of Small Molecule Agonists for Thrombopoietin (TPO) Signaling Pathway (AID 917; active = well fitted curve in the direction sought with a large enough effect; an effect the other way counts as inactive or inconclusive; note: % is set by controls: 0 for no effect and ±100 for the full control effect); details: TPO signaling pathway reporter cells, agonist qHTS, stimulated with TPO at its EC50; series mostly up to 38.5 µM
# Method in brief: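 Luminescence from a Glycoprotein IIb promoter–driven luciferase reporter served as read-out in murine Ba/F3 cells carrying the human TPO receptor. Cells, deprived of IL-3 overnight, received compounds with 26 pM TPO and were incubated 24 hrs at 37 C.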
# [10] = target: Pyruvate kinase (Leishmania mexicana) (UniProt Q27686); test: qHTS Validation Assay for Inhibitors of Leishmania Mexicana Pyruvate Kinase (AID 945; active = well fitted curve in the direction sought with a large enough effect; an effect the other way counts as inactive or inconclusive;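 note: 0% = DMSO only neutral control wells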); details: purified L. mexicana pyruvate kinase, enzyme activity, E451W mutant enzyme; series mostly up to 57.5 µM
# Sequence of Pyruvate kinase (Leishmania mexicana) (Q27686 2-499 E452W): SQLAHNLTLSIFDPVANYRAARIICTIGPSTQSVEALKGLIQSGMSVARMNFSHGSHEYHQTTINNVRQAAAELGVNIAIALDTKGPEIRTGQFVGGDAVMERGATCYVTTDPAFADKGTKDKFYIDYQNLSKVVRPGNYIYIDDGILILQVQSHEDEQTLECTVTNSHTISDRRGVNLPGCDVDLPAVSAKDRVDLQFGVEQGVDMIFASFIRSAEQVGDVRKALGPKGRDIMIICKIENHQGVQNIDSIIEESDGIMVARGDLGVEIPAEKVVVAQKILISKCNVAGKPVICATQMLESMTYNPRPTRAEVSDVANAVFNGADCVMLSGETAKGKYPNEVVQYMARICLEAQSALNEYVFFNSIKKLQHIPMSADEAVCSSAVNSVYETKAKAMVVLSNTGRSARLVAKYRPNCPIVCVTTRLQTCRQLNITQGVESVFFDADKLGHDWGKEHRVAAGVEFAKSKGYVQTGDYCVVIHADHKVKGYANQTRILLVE
# Method in brief: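 LmPYK E451W 0.2 nM; 0.5 mM PEP, 0.1 mM ADP, 7 mM MgCl2, 50 mM KCl, imidazole pH 7.2, 0.01% Tween 20, 0.05% BSA; 1 h RT; PKLight luminescence; DMSO-normalized.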
# [11] = target: Pyruvate kinase PKM (Homo sapiens) (UniProt P14618); test: qHTS Assay for Activators of Human Muscle Pyruvate Kinase (AID 954; active = well fitted curve in the direction sought with a large enough effect, not every such curve was filed as active;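 note: 0% = uninhibited enzyme and -100% = no enzyme or full thiadiazolimine inhibition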); details: purified human muscle pyruvate kinase, luciferase-coupled luminescence, 1 h; series mostly up to 57.5 µM
# Sequence of Pyruvate kinase PKM (Homo sapiens) (P14618 whole entry, looked up): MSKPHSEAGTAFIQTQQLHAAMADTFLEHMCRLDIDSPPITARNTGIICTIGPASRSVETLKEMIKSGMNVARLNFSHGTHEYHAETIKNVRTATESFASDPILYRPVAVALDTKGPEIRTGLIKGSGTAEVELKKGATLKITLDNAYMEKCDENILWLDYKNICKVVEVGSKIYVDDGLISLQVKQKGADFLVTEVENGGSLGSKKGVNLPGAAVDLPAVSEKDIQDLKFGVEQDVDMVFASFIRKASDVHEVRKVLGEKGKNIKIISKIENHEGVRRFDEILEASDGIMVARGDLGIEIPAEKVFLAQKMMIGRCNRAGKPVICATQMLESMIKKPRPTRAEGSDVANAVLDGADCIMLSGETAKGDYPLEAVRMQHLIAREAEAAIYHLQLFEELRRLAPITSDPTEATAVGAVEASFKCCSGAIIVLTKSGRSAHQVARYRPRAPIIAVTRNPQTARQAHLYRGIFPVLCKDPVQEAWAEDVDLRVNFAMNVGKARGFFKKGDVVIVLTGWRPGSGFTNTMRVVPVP
# Method in brief: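 Purified human PKM2 (0.1 nM) with 0.5 mM PEP (Km) and 0.1 mM ADP in 50 mM imidazole pH 7.2, KCl, MgCl2, 1 h at room temperature; ATP formed read by coupled luciferase luminescence. Normalized to no-enzyme/110 uM thiadiazolimine inhibition; 0.3 nM enzyme column for activation.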
# [12] = target: Alpha-galactosidase A (Homo sapiens) (UniProt P06280); test: Counterscreen for Glucocerebrosidase Inhibitors: qHTS Assay for Human alpha-Galactosidase at pH 4.5 (AID 992; active = well fitted curve in the direction sought with a large enough effect; an effect the other way counts as inactive or inconclusive; note: 0% is about no effect); details: purified enzyme, fluorogenic substrate; series mostly up to 76.9 µM
# Sequence of Alpha-galactosidase A (Homo sapiens) (P06280 whole entry, looked up): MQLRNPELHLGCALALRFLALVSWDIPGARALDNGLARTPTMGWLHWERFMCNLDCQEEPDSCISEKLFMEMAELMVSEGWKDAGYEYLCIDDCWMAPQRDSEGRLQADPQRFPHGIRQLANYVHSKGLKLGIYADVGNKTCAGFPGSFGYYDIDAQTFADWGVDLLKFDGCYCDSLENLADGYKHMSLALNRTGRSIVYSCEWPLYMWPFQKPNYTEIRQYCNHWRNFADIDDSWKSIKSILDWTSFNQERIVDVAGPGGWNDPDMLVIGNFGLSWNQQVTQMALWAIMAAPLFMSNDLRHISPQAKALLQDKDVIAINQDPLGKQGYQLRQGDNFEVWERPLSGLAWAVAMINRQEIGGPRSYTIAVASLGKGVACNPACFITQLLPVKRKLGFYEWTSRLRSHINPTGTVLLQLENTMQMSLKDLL
# Method in brief: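 Human enzyme (2 nM) with 80 uM 4-methylumbelliferyl alpha-D-galactopyranoside in 50 mM citric acid, 0.005% Tween-20, pH 4.5, 20 min at room temperature. Compounds 0.7 nM–77 uM; fluorescence Ex 365/Em 440 after pH 10 stop; AC50 from Hill fits.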
# [13] = target: alpha-glucosidase (Oryza sativa, rice) (UniProt Q653V4); test: Counterscreen for Glucocerebrosidase Inhibitors: qHTS Assay for Rice alpha-Glucosidase at pH 5.0 (AID 997; active = well fitted curve in the direction sought with a large enough effect; an effect the other way counts as inactive or inconclusive;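 note: 0% = full activity with enzyme and -100% = basal without enzyme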); details: rice alpha-glucosidase enzyme activity; series mostly up to 76.9 µM
# Method in brief: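 Rice alpha-glucosidase (4 nM final) with 400 uM 4-methylumbelliferyl-alpha-D-glucopyranoside in citrate buffer pH 5.0, 20 min at room temperature, stopped at pH 10; fluorescence 365/440 nm, compounds 0.7 nM–77 uM, AC50 from Hill fits.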
# [14] = qHTS Assay for Lipid Storage Modulators (AID 1519; calls by dose curve); details: Drosophila S3 cells, BODIPY lipid droplet/cell ratio, laser cytometry, cells loaded with oleic acid
# Method in brief: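 Cells seeded at 5,000 per well were treated with compounds over a concentration series and loaded with oleic acid (400 uM, as added). Lipid droplet fluorescence (488 nm excitation, 500-530 nm channel) was read by laser-scanning cytometry and normalized to 20 uM Triacsin C.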
# [15] = target: Ubiquitin carboxyl-terminal hydrolase 1 (Homo sapiens) (UniProt O94782); test: Inhibitors of USP1/UAF1: Pilot qHTS (AID 504865; active = well fitted curve in the direction sought with a large enough effect; an effect the other way counts as inactive or inconclusive;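 note: rhodamine fluorescence freed from ubiquitin-rhodamine substrate followed over time; top concentration of the series differs between compounds; % is set by controls: 0 for no effect and ±100 for the full control effect; nearly all actives have a fitted effect of over 35% in size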); details: purified USP1/UAF1, Ub-rhodamine cleavage fluorescence; series mostly up to 54.9 µM
# Sequence of Ubiquitin carboxyl-terminal hydrolase 1 (Homo sapiens) (O94782 whole entry, looked up): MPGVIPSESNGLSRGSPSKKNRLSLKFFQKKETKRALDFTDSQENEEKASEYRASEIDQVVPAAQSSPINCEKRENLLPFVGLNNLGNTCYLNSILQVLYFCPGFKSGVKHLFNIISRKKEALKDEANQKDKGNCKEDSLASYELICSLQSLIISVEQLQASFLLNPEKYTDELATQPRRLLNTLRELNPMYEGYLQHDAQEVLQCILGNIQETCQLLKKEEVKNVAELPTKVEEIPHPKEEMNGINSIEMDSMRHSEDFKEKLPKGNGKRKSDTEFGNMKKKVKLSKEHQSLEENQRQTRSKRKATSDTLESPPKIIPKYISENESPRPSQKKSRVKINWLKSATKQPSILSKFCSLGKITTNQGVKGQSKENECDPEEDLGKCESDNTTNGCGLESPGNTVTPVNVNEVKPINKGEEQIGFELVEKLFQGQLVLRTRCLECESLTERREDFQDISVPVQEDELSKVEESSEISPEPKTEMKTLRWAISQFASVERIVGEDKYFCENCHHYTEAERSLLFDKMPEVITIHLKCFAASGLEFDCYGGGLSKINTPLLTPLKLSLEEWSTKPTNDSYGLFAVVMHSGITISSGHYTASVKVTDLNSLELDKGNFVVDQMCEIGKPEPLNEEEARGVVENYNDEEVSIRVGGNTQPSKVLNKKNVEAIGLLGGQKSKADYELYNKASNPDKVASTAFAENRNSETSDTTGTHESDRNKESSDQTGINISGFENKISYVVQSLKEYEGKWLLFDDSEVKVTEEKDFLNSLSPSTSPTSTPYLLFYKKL
# Method in brief: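 In 50mM HEPES pH 7.8 containing 0.5mM EDTA, 1mM TCEP, 0.1 mg/ml BSA and 0.01% Tween-20, 1nM USP1/UAF1 is exposed to compound for 15 min, then Ub-Rho (150nM final) is added and fluorescence is read over time.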
# [16] = target: Lysosomal acid glucosylceramidase (Homo sapiens) (UniProt P04062); test: Glucocerebrosidase-p2 (AID 348; in the data active = potency below about 10 µM; note: potency is the fitted concentration of half-maximal effect); details: purified GBA, blue fluorogenic substrate, 40 min
# Method in brief: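 Compounds titrated from 0.6 nM upwards against 0.2 nM enzyme in pH 5.9 citric acid/KH2PO4, taurocholate, tween-20; blue fluorogenic substrate 80 uM, 40 min room temperature, stopped and read Ex 365/Em 440 for AC50.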
# [17] = Stat Signaling Pathway (AID 446); details: ME-180 SIE beta-lactamase reporter, IL-6 stimulated, 5 h
# Method in brief: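 ME-180 cells carrying a SIE-driven beta-lactamase reporter are stimulated with 40 pM IL-6 for 5 h at 37C in the presence of compound. The 460/530 nm FRET substrate ratio is read after 2.5 h at RT. Data are normalised to 300 pM IL-6 and to 125 nM JAK inhibitor controls.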
# [18] = target: 3',5'-cyclic-AMP phosphodiesterase 4B (Homo sapiens) (UniProt Q07343); test: qHTS Assay for Inhibitors of PDE-IV (AID 607; active = well fitted activation curve with a large enough effect in the main read-out, with a control signal flat, not every such curve was filed as active; note: % of control where 0% means no effect); details: HEK293 ACTOne CNG channel cells, membrane potential fluorescence; series mostly up to 22.9 µM
# Sequence of 3',5'-cyclic-AMP phosphodiesterase 4B (Homo sapiens) (Q07343 whole entry, looked up): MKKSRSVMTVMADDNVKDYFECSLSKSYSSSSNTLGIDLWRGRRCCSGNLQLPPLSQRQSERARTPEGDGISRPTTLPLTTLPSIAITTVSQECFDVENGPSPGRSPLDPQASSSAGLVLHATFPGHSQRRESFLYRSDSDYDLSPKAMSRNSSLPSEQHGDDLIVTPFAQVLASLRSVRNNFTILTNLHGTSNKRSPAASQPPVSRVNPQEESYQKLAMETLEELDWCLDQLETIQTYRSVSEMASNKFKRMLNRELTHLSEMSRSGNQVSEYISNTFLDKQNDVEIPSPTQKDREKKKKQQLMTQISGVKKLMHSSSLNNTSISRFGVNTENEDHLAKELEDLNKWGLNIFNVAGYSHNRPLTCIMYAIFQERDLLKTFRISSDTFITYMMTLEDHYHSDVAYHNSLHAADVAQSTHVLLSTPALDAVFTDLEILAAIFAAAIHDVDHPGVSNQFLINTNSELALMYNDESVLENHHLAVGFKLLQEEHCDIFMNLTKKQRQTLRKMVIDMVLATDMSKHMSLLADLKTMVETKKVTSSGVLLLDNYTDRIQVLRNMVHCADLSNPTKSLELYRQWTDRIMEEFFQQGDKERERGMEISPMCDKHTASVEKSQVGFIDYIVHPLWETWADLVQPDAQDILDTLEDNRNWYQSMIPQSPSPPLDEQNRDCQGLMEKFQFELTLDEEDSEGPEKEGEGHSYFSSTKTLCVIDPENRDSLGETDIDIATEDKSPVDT
# Method in brief: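 HEK293 ACTOne cells with CNG channel (1000/well), endogenous PDE4; membrane potential dye, compounds up to 22.9 uM final. Fluorescence Ex 535/Em 590; RO 20-1724 (100 uM final) as reference.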
# [19] = qHTS profiling for inhibitors of Plasmodium falciparum proliferation (AID 504749; active = well fitted curve in the direction sought with a large enough effect; an effect the other way counts as inactive or inconclusive; note: potency is the fitted concentration of half-maximal effect;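 for activity, negative = inhibition: 0% = DMSO vehicle and full inhibition = artemisinin control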; for all read-outs here: nearly all actives have a fitted effect of over 60% in size); details: P. falciparum in erythrocytes, SYBR Green DNA, 72 h; for activity, negative = inhibition: at 28.7 µM (top of the series)
# Method in brief: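 Parasite proliferation within erythrocytes, 72 h exposure. Endpoint: SYBR Green I fluorescence after overnight lysis at room temperature. Controls: 0.29 uM artemisinin, DMSO.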
# [20] = measured here: cell count channel max response
# [21] = measured here: lipid channel max response
# [22] = at 7.69 µM (top of the series) unless noted
structure (smiles),measurement,setting,value
CCCCCN(CCCCC)C(=O)[C@H](CCC(=O)O)NC(=O)c1ccc(Cl)c(Cl)c1,"activity change, negative = inhibition",[1]; at 17.2 µM (top of the series),-2.01% (inactive)
same,"activity change, negative = inhibition",[1]; at 38 µM (top of the series),3.64% (inactive)
same,Potency,[2],inactive
same,"activity change, negative = inhibition",[3]; at 17.2 µM (top of the series),-6.01% (inactive)
same,"activity change, negative = inhibition",[3]; at 38 µM (top of the series),-3.5% (inactive)
same,Potency,[4],> 46 µM (inactive) and > 20.6 µM (inactive)
same,Potency,[5],> 46 µM (inactive) and > 20.6 µM (inactive)
same,Potency,[6],inactive
same,Potency,[7],inactive
same,Potency,[8],inactive
same,outcome,[9],inactive
same,outcome,[10],inactive
same,outcome,[11],inactive
same,outcome,[12],inactive
same,outcome,[13],inactive
same,"activity change, negative = inhibition",[14]; at 25.7 µM (top of the series),-1.39% (inactive)
same,max response,[14]; [20],-23.7%
same,max response,[14]; [21],-25%
same,Potency,[15],inactive
Cc1cccc(CNc2ncnc3ccc(-c4cccc(NS(C)(=O)=O)c4)cc23)c1,Potency,[16],> 11.4 µM (inactive)
same,"activity change, negative = inhibition",[3]; [22],12.3% (inactive)
same,"activity, negative = inhibition",[17]; [22],-1.79% (inactive)
same,Potency,[4],> 46 µM (inactive)
same,Potency,[5],> 46 µM (inactive)
same,Potency,[6],inactive
same,Potency,[18],inactive
same,"activity change, negative = inhibition",[14]; at 57.5 µM (top of the series),-4.87% (inactive)
same,max response,[14]; [20],-15.4%
same,max response,[14]; [21],-18.6%
NC(=O)c1cc[n+](CC2=C(C(=O)O)N3C(=O)[C@@H](NC(=O)[C@H](c4ccccc4)S(=O)(=O)[O-])[C@@H]3SC2)cc1,"activity change, negative = inhibition",[1]; at 17.2 µM (top of the series),2.93% (inactive)
same,"activity change, negative = inhibition",[1]; at 38 µM (top of the series),-7.21% (inactive)
same,Potency,[2],inactive
same,"activity change, negative = inhibition",[3]; at 17.2 µM (top of the series),5.18% (inactive)
same,"activity change, negative = inhibition",[3]; at 38 µM (top of the series),3.09% (inactive)
same,"activity, negative = inhibition",[17]; at 17.2 µM (top of the series),0.394% (inactive)
same,"activity, negative = inhibition",[17]; at 38 µM (top of the series),0.148% (inactive)
same,Potency,[6],inactive
same,Potency,[18],inactive
same,Potency,[7],inactive
same,outcome,[9],inactive
same,outcome,[10],inactive
same,outcome,[11],inactive
same,outcome,[12],inactive
same,outcome,[13],inactive
same,"activity change, negative = inhibition",[14]; at 25.7 µM (top of the series),-1.52% (inactive)
same,max response,[14]; [20],-10.2%
same,max response,[14]; [21],-11.3%
same,Potency,[19]; parasite line A,3.55 µM (active)
same,Potency,[19]; parasite line B,3.55 µM (active)
O=c1c(-c2cccs2)nc2cnc(Oc3cccc(Cl)c3)nc2n1C1CC1,Potency,[16],> 11.4 µM (inactive)
same,Potency,[4],> 9.22 µM (inactive)
same,Potency,[5],> 46 µM (inactive)
same,Potency,[6],inactive
same,"activity change, negative = inhibition",[14]; at 57.5 µM (top of the series),-23.5% (inactive)
same,max response,[14]; [20],0.533%
same,max response,[14]; [21],-23.3%
CCCN(CCC)C(=O)[C@@H](CCC(=O)O)NC(=O)c1ccccc1,"activity change, negative = inhibition",[1]; at 17.2 µM (top of the series),0.378% (inactive)
same,"activity change, negative = inhibition",[1]; at 38 µM (top of the series),-3.39% (inactive)
same,Potency,[2],inactive
same,"activity change, negative = inhibition",[3]; at 17.2 µM (top of the series),-4.73% (inactive)
same,"activity change, negative = inhibition",[3]; at 38 µM (top of the series),-3.22% (inactive)
same,"activity, negative = inhibition",[17]; at 17.2 µM (top of the series),-4.56% (inactive)
same,"activity, negative = inhibition",[17]; at 38 µM (top of the series),-1.87% (inactive)
same,Potency,[4],> 46 µM (inactive) and > 20.6 µM (inactive)
same,Potency,[5],> 46 µM (inactive) and > 20.6 µM (inactive)
same,Potency,[6],inactive
same,Potency,[18],inactive
same,Potency,[7],inactive
same,outcome,[9],inactive
same,outcome,[10],inactive
same,outcome,[11],inactive
same,outcome,[12],inactive
same,outcome,[13],inactive
same,"activity change, negative = inhibition",[14]; at 25.7 µM (top of the series),0.554% (inactive)
same,max response,[14]; [20],5.84%
same,max response,[14]; [21],4.96%
same,Potency,[15],inactive
same,"activity, negative = inhibition",[19]; parasite line A,5.79% (inactive)
same,"activity, negative = inhibition",[19]; parasite line B,7.29% (inactive)
